From PubChem
ADAM17 inh: ADAM17 inhibition, QFRET primary screen | actives 0.83% (n = 370,000) | AID 720648 | inhibition, % at 6.95 µM | recombinant ADAM17, EDANS/DABCYL FRET peptide cleavage | P78536;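 active = inhibition above the mean of compounds lying between control limits plus 3 SD, set per campaign, cut at about 8.5% in these data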;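 also: 0% = DMSO-only wells as the low control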
KLK7 zymogen act: activates the human kallikrein-7 zymogen; purified proKLK7, EDANS-DABCYL substrate fluorescence; 100% is mature enzyme control, 0% vehicle; P49862; AID 652039; activation, % at 7 µM; actives 0.9% (n = 370,000);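 active = activation above the mean of all tested compounds plus 3 SD, computed per campaign excluding outliers beyond control limits, cut at about 13% in these data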
ADAM10 inh: ADAM10 inhibition, QFRET primary screen; inhibition, % at 7 µM; O14672; recombinant ADAM10, EDANS/DABCYL FRET peptide cleavage, 3 h; actives 0.62% (n = 370,000); AID 720582;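 active = inhibition above a per-campaign cutoff equal to the mean of compounds falling between control-based bounds plus 3 SD, cut at about 20% in these data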;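 also: 0% = DMSO wells while the 100% control is not disclosed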
Target sequence (O14672 214-748 limits assumed): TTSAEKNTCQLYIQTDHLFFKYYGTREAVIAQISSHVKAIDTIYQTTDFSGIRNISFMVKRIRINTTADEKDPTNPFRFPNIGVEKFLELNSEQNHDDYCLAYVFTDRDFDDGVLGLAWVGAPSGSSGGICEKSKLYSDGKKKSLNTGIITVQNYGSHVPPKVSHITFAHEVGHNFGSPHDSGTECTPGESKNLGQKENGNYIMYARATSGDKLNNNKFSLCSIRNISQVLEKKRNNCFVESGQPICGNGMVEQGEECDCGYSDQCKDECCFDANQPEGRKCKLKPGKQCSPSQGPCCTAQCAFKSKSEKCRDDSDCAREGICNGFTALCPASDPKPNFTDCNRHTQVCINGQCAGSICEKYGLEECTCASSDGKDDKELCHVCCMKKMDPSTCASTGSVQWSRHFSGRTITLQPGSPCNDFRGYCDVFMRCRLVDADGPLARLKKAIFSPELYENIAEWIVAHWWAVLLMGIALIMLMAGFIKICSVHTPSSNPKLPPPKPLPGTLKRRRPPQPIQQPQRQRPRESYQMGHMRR
NR3A LBD binder: modulators (binders) of human NR3A ligand-binding domain | AID 1259313 | actives 2.5% (n = 340,000) | Tm shift relative to glycine control, % at 25 µM | NR3A LBD differential scanning fluorimetry, Tm shift; 0% = protein alone, 100% = glycine-bound protein;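 active = melting temperature shift of at least 10% of the positive control shift, at one fixed dose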
FAS TE block: blocks the thioesterase domain of human fatty acid synthase | P49327 | recombinant FAS-TE, OMFH fluorogenic substrate, fluorescence endpoint | inhibition, % at 15 µM | actives 0.67% (n = 360,000);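 active = compounds whose normalised, plate-corrected inhibition of enzyme fluorescence in the single-dose primary screen is 50% or more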;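 also: 0% = DMSO with enzyme and 100% = substrate without enzyme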
KLK7 act conf: confirmation of human kallikrein-7 zymogen activators; shares compounds with KLK7 zymogen act; purified proKLK7, EDANS-DABCYL substrate fluorescence; scaled: vehicle 0, mature enzyme 100; activation, % at 7 µM; actives 68% (n = 3,200); AID 686949;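 active = activation, as change over the incubation, above the mean of all tested compounds plus 3 SD, cut at about 13% in these data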
EDANS-DABCYL int: counter-screen for kallikrein-7 activators: EDANS-DABCYL optical interference; shares compounds with KLK7 zymogen act; actives 80% (n = 3,200); activation, % at 7 µM; EDANS-DABCYL substrate fluorescence interference, no enzyme, 4 h; solvent 0%, active enzyme control 100%;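 active = activation above the all-compound mean plus 3 SD, ignoring values outside control-based bounds, cut at about 4.8% in these data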;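 also: value is the 4 h activation minus the activation read at time zero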
* marks the source's active call; other numbers are inactive results; i = inactive; nt = no result shown. The list is not random: actives were taken first. Their share in the collection is about 4.6%.

SMILES	ADAM17 inh	KLK7 zymogen act	ADAM10 inh	NR3A LBD binder	FAS TE block	KLK7 act conf	EDANS-DABCYL int
CC(C)C[C@H](NC(=O)c1ccccc1)C(=O)N1CCC[C@H]1C(=O)NCc1ccccc1	-2	0	-12	nt	nt	nt	nt
Cc1cc(=O)oc2c(CN3CCC(C)CC3)c(O)c(Cl)cc12	i	70*	i	0	-3	65*	66*
CCNC(=S)Nc1ccc(C)c(S(=O)(=O)Nc2ccccc2OC)c1	-2	0	3	0	1	nt	nt
CN(C)C=Nc1ccc2nn(-c3ccccc3)nc2c1	-378	19*	i	-3	-7	66*	69*
CN(C)C(=O)c1cccc(-c2cnc3c(NC=O)cc(-c4ccccc4N(C)C)cn23)c1	-37	105*	-109	nt	-133	217*	237*
COc1cccc2[nH]c3c(=O)n(CCN(C)C)cnc3c12	-286	49*	i	2	-1	15*	14*
COP(=O)(OC)c1nc(-c2cccc3ccccc23)oc1N1CCOCC1	i	77*	i	-1	-6	63*	64*
Cc1ccc(OCCNC(=O)c2cncc(Br)c2)cc1C	0	0	-11	1	3	nt	nt
CC[C@]12c3[nH]c4cc(-c5ccco5)ccc4c3CCN1C(=O)[C@@H](CC(=O)NCc1ccc(OC)c(OC)c1)C[C@@H]2C(=O)N1CCN(C(=O)C2CC2)CC1	-106	122*	-383	2	-2	72*	84*
O=C(CSc1nc2ccccc2n1Cc1ccccc1Cl)NN=C/C(Br)=C/c1ccccc1	1	-1	-4	nt	nt	nt	nt
Nc1ccc(-c2nc3c(ccc4ccccc43)[nH]2)cc1	i	54*	i	11*	4	74*	74*
Cc1ccc(-n2c(SCC(=O)Nc3ccc(Oc4ccccc4)cc3)nnc2-c2cccc(C)c2)cc1	-1	0	-8	nt	nt	nt	nt
Cc1[nH]nc2c1C(c1ccc(O)cc1)C1=C(CC(C)(C)CC1=O)N2 (stereo unspecified)	-33	0	-96	-3	-4	nt	nt
O=C(Cc1ccccc1)Nc1ccc(NC(=O)c2ccc(Br)cc2)cc1	0	0	3	2	-2	nt	nt
COc1ccc(-c2cc(=O)c3ccc(O)cc3o2)cc1OC	i	121*	i	nt	2	42*	46*
S=C(NCc1ccc(Cl)cc1)Nc1ccc(Cl)cc1Cl	2	0	13	1	-3	nt	nt
CCN(CC)CCCNC(=O)c1cn(C(C)c2ccccc2)nn1 (stereo unspecified)	5	0	-9	nt	nt	nt	nt
COc1cc(Cn2c3ccc(NC(=O)CCc4cccnc4)cc3c(=O)n2C)ccc1F	-460	16*	i	nt	-8	7	7.6*
O=C(OCc1cnc(Cl)s1)c1ccccc1Cl	-1	0	2	5	2	nt	nt
COc1ccccc1NC(=O)C1CCCN(S(=O)(=O)c2ccc3[nH]c(=O)ccc3c2)C1 (stereo unspecified)	-2	0	-11	-1	-2	nt	nt
C/C(=N\Nc1nc2ccccc2[nH]1)c1ccc(C)o1	2	0	0	-1	-19	nt	nt
COC(=O)c1scc2c(=O)cc(C(F)(F)F)[nH]c12	-242	59*	i	-7	-15	76*	83*
COc1ccccc1NS(=O)(=O)c1cc(NC(=O)c2cccs2)ccc1N1CCCCC1	4	-7	7	1	29	nt	nt
Cc1ccc(S(=O)(=O)NC(=O)ON=Cc2ccc3c(c2)OCO3)cc1	-4	0	-5	nt	nt	nt	nt
Cc1ccc(NC(=O)C(NC2CCCC2)c2ccccc2)cc1Cl (stereo unspecified)	0	0	3	-4	19	nt	nt
SMILES	ADAM17 inh	KLK7 zymogen act	ADAM10 inh	NR3A LBD binder	FAS TE block	KLK7 act conf	EDANS-DABCYL int
CCOC(=O)[C@]12CCCC3=C1N(CCC3)C(=O)[C@@H](CC(=O)N1CCCC1)C2	0	1	-1	nt	nt	nt	nt
CC(C)(C)CC(=O)Nc1cccc(-c2cn3cccnc3n2)c1	i	25*	i	-1	-2	16*	19*
O=C(NCc1ccccc1)OCCN1C(=O)CCC12CCC(c1ccc(Cl)cc1)CC2 (stereo unspecified)	3	0	11	nt	nt	nt	nt
CC1COc2c(N3CCN(C)CC3)c(F)cc3c(=O)c(C(=O)O)cn1c23 (stereo unspecified)	i	160*	i	1	-4	32*	34*
COC(=O)[C@]12CCCCC=C1N(Cc1ccc(OC)cc1)C(=O)[C@@H]2CC(=O)NCc1cccc(C(F)(F)F)c1	5	0	11	nt	nt	nt	nt
Nn1c(SCC(=O)N2c3ccccc3Sc3ccc(Cl)cc32)nnc1-c1cc(-c2ccc(F)cc2)n[nH]1	6	0	-4	nt	nt	nt	nt
C=CCNc1cccc2c1S(=O)(=O)N[C@H](C)CO2	-1	1	-5	nt	nt	nt	nt
O=C(NCCc1ccccc1F)c1ccc2c(c1)ncn2C1CCCCC1	1	0	-6	nt	nt	nt	nt
COCCn1nnnc1CN(Cc1cc2cc(OC)c(OC)cc2[nH]c1=O)C1CCCC1	-196	18*	i	0	-7	-11	-10
CCCn1c(=NC(=O)c2ccco2)c(C(=O)OCC)cc2c(=O)n3ccccc3nc21	i	89*	i	2	33	35*	35*
CC(=O)c1ccc(NC(=O)NC2CCCCN(Cc3ccc(Cl)cc3)C2=O)cc1 (stereo unspecified)	0	0	6	nt	nt	nt	nt
COc1ccc2ccccc2c1C1NC(=O)c2ccccc2N1 (stereo unspecified)	-210	16*	i	3	1	13	6.6*
O=C(Nc1ccccc1)Nc1sccc1-c1nc2ccccc2s1	-29	35*	-67	22*	31	-212	-177
CCc1cc2c(CN3CCN(CC)CC3)cc(=O)oc2cc1O	i	71*	i	2	-13	73*	75*
CC(c1ccc(Cl)cc1)N(CCN(C)C)c1ccccn1 (stereo unspecified)	-4	0	-12	nt	nt	nt	nt
CCC(C)NC(=O)c1cc(-c2cccs2)nc2ccccc12 (stereo unspecified)	-491	26*	i	2	0	-15	-27
CCOC(=O)/C(C#N)=C1/C=CN(c2ccc(C)cc2)C=N1	8	0	13	1	-5	nt	nt
Nc1nc2c(C(=O)N3CCCC3)nnn2c2ccccc12	-285	19*	i	nt	nt	22*	20*
CCCCCn1c(=NC(=O)c2cccnc2)c(C#N)cc2c(=O)n3cccc(C)c3nc21	-140	-12	-436	1	22	nt	nt
